Most compounds without a hit are left out; they make up all but 9.4% or so of the library.
ELG1 genotoxic = induces genotoxicity in HEK293T cells with luciferase-tagged ELG1 | HEK293T ELG1-luciferase reporter, luminescence, 16 h | Potency, µM (doses to about 46 µM), for the others: top-dose activity change, positive = activation, usual class: activators | 1.3% of 330,000 active | AID 504466; note: % of control where 0% means no effect; nearly all actives have a fitted effect of over 60% in size
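Quantitative HTS format in 1536-well plates. HEK293T ELG1-luciferase reporter cells receive test compound and are incubated 16 hr at 37 °C, 5% CO2; ONE-Glo added, 30 min room temperature, then luminescence read.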
ELG1 DNA repair = ELG1-dependent DNA repair inhibition; Potency, µM (doses to about 46.1 µM), for the others: at the highest dose activity change, negative = inhibition, most hits filed as inhibitors; 2.3% of 330,000 active; HEK293T ELG1-luciferase reporter, luminescence, 16 h; DNA damage induced by 5-fluorouridine; note: % is set by controls: 0 for no effect and ±100 for the full control effect; nearly all actives have a fitted effect of over 55% in size
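Overnight (16 hr) co-exposure of 2,000 cells/well to 5-fluorouridine and compound at 37 °C preceded detection. Luciferase was quantified via ONE-Glo luminescence; loss of signal denotes inhibition.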
NPC1 promoter act = activators of NPC1 promoter; Huh7 NPC1 promoter luciferase reporter, 24 h; Potency, µM (top dose mostly 9.22 µM), inactives show top-dose activation, usual class: activators; 2.4% of 320,000 active; AID 485313; note: % of control where 0% means no effect; nearly all actives have a fitted effect of over 60% in size
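Readout is luciferase luminescence, reflecting NPC1 promoter activation in stably transfected Huh7 cells after 24 h compound exposure at 37 °C in reduced-serum medium with 10% FBS.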
Rab9 prom act = activates the Rab9 promoter. AID 485297. 2.8% of 320,000 active. Huh7 Rab9 promoter-luciferase reporter, luminescence, 24 h. Potency, µM (titrated, usually from 9.22 µM), without a hit: at the highest dose activation, negative = inhibition, most hits filed as activators; note: % of control where 0% means no effect; nearly all actives have a fitted effect of over 60% in size
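Luminescence read-out: Huh7 cells stably expressing Rab9-luciferase, treated 24 h with compound at 37 °C, then lysed with luciferase reagent for 10 min at ambient before reading.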
SMN2 splice enh = SMN2 splice variant enhancement | HEK293 SMN2-luciferase splicing reporter, luminescence, 30-36 h | AID 1458 | Potency, µM (doses to about 46.1 µM), for the others: at the top dose activity change, positive = activation, most hits filed as activators | 2.8% of 210,000 active; note: % of control where 0% means no effect; nearly all actives have a fitted effect of over 55% in size
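HEK293 cells carry an SMN2 minigene-luciferase reporter in which exon 7 inclusion puts luciferase in frame. Cells were seeded at 2000 cells/well, attached for 10-12 hours, then exposed to compounds for 30-36 hours at 37C before ONE-Glo luminescence.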
FLuc modulator = inhibits or activates purified firefly luciferase, miR-21 counter-screen. 6.9% of 360,000 active. purified FLuc, Km substrates, luminescence inhibition. Potency, µM (highest dose often 57.5 µM), inactives show at the highest dose activity change, negative = inhibition, actives largely listed as inhibitors. AID 588342. P08659;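 note: plate controls were vehicle for no effect and reference inhibitor for full effect; nearly all actives have a fitted effect of over 55% in size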
Target sequence (P08659 whole entry, looked up): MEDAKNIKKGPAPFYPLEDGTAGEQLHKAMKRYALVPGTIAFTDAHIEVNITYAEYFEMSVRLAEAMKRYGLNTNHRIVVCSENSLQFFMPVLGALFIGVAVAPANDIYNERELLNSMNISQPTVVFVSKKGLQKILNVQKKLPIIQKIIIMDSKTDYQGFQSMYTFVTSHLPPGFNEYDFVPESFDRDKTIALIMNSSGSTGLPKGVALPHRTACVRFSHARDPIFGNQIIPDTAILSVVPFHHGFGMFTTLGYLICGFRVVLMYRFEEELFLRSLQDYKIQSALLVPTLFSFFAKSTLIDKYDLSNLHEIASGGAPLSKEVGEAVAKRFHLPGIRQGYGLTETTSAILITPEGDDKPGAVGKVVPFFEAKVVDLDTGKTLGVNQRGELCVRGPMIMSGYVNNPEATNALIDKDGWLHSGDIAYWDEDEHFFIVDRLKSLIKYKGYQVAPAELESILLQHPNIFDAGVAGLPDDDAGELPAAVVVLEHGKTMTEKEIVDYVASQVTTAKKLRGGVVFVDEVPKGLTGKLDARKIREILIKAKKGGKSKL
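Biochemical qHTS of compounds, final roughly 60 µM downward over six points, against 10 nM purified firefly luciferase using Km concentrations of substrates (10 uM D-luciferin, 10 uM ATP) in Tris acetate pH 7.5 buffer; luminescence output.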
* hit, by the source's call; [ ] = another dose, or the depositor's remark. Calls come from the whole dose curve; as a rule, active = well fitted curve in the direction sought with a large enough effect; inconclusive = small, poorly fitted or top-dose-only effect, or another doubt; inactive = no such curve, though single readings can be large; an effect the other way counts as inactive or inconclusive. Potency is the fitted concentration of half-maximal effect.

`Cc1ccc(C(=O)Nc2nc(=O)n(C(=O)c3ccccc3Cl)s2)cc1` gave ELG1 genotoxic inconclusive, ELG1 DNA repair inconclusive, NPC1 promoter act inconclusive, Rab9 prom act 3.2µM*, SMN2 splice enh inconclusive and FLuc modulator 5.4µM*.
For O=C(OCCOc1ccccc1Cl)c1ccc(-n2cnnn2)cc1 the results were ELG1 genotoxic 4%, ELG1 DNA repair 16%, NPC1 promoter act 1%, Rab9 prom act 6%, SMN2 splice enh 1% and FLuc modulator 21µM*.
`CCc1ccc(OCC(=O)Nc2ccc(S(=O)(=O)Nc3onc(C)c3C)cc2)cc1` gave SMN2 splice enh -3% and FLuc modulator 12µM*.
Fc1ccc(CNc2ncnc3c2cnn3-c2ccccc2)cc1 was read as SMN2 splice enh -17% and FLuc modulator inconclusive.
Screening CCOc1cc(C(=S)N2CCCC2)ccc1OCC(=O)Nc1c(C)cc(C)cc1C returned ELG1 genotoxic -10%, ELG1 DNA repair 21µM*, NPC1 promoter act -1%, Rab9 prom act -1%, SMN2 splice enh -23% and FLuc modulator 0%.
`COc1ccc(OC)c(NC(=O)CN(C)S(=O)(=O)c2ccc(C(=O)N3CCOCC3)s2)c1` gave FLuc modulator 0%.
For CSc1ccc(/C=C/C(=O)c2c(O)cc(C)oc2=O)cc1 the results were ELG1 genotoxic 21%, ELG1 DNA repair inconclusive, NPC1 promoter act 19%, Rab9 prom act inconclusive and FLuc modulator 4.3µM*.
`O=C(O)c1nc2ccccc2nc1C(=O)O` gave ELG1 genotoxic inconclusive, ELG1 DNA repair inconclusive, NPC1 promoter act -2%, Rab9 prom act -1%, SMN2 splice enh inconclusive and FLuc modulator 21µM*.
For O=C(CSC1=Nc2ccccc2N=C(c2ccc(F)cc2)C1)Nc1cc(F)ccc1F the results were FLuc modulator 3%.
O=C(Nc1ccc(C(=O)Oc2ccccc2)c(O)c1)c1ccccc1 was read as ELG1 genotoxic 1%, ELG1 DNA repair -4%, NPC1 promoter act 11%, Rab9 prom act 28%, SMN2 splice enh -16% and FLuc modulator inconclusive.
For Cc1ccc(-n2c(=O)c3c4c(sc3n(CC(=O)c3ccc(Cl)cc3)c2=O)CCC4)cc1C the results were SMN2 splice enh -1% and FLuc modulator -3%.
Screening c1ccc(CNc2ncnc3sccc23)cc1 returned ELG1 genotoxic -5%, ELG1 DNA repair -11%, NPC1 promoter act -13%, Rab9 prom act -25% and FLuc modulator 3%.
CC(C)c1ccc(/C=C2\C=C(c3ccc4ccccc4c3)OC2=O)cc1 was read as SMN2 splice enh 3%[9.22 µM].
Cc1c(C(=O)NCC(C)C)sc2nc(-c3ccc(F)cc3)cn12 was read as ELG1 genotoxic inconclusive, ELG1 DNA repair inconclusive, NPC1 promoter act inconclusive, Rab9 prom act 2µM*, SMN2 splice enh 18% and FLuc modulator -12%.
Screening CN(C)S(=O)(=O)c1cccc(COc2cccnc2[N+](=O)[O-])c1 returned ELG1 genotoxic -3%, ELG1 DNA repair 0%, NPC1 promoter act -30%, Rab9 prom act -1% and FLuc modulator -1%.
For COc1cccc(-c2nc(-c3ccc(NC(=O)c4ccncc4)cc3)no2)c1 the results were ELG1 genotoxic 1%, ELG1 DNA repair -12%, NPC1 promoter act 3%, Rab9 prom act 28%, SMN2 splice enh -67% and FLuc modulator -9%.
For COc1ccc(CC(=O)NCCc2csc(-c3cccc(C)c3)n2)cc1 the results were FLuc modulator -16%.
Screening Cn1c(O)c(C2=c3ccccc3=NC2=O)[nH]c1=S returned ELG1 genotoxic -1%, ELG1 DNA repair 2%, NPC1 promoter act 21%, Rab9 prom act 8%, SMN2 splice enh 8% and FLuc modulator -4%.
For Cc1cc(C(=O)COC(=O)c2ccc(Cl)c(S(N)(=O)=O)c2)c(C)n1CC1CCCO1 (stereo not drawn) the results were ELG1 genotoxic inconclusive, ELG1 DNA repair inconclusive, NPC1 promoter act 0.79µM*, Rab9 prom act 0.71µM* and FLuc modulator 1.5µM*.
For O=C(O)CCc1ccc(-c2ccccc2)[nH]1 the results were SMN2 splice enh -11%[9.22 µM].
O=C(CCCC(=O)N1CCN(c2ccccc2F)CC1)c1ccccc1 was read as ELG1 genotoxic inconclusive, ELG1 DNA repair inconclusive, NPC1 promoter act inconclusive, Rab9 prom act 4.5µM* and FLuc modulator 27µM*.
Screening O=C(Nc1cnc2ccccn2c1=O)c1ccc(Cl)cc1 returned ELG1 genotoxic inconclusive, ELG1 DNA repair inconclusive, NPC1 promoter act 3.5µM*, Rab9 prom act 2.2µM*, SMN2 splice enh 35µM* and FLuc modulator 15µM*.
For COc1cccc(Cn2c(C3CC3)nc3ccc(NC(=O)c4ccco4)cc3c2=O)c1 the results were ELG1 genotoxic -5%, ELG1 DNA repair 23µM*, NPC1 promoter act 2%, Rab9 prom act -3%, SMN2 splice enh -20% and FLuc modulator -13%.
c1ccc2c(c1)CCN(c1nc3cc4c(cc3s1)OCO4)C2 was read as ELG1 genotoxic 0.46µM*, ELG1 DNA repair inconclusive, NPC1 promoter act 1.6µM*, Rab9 prom act 1.3µM*, SMN2 splice enh 2.2µM* and FLuc modulator 1.3µM*.
For CCOc1ccccc1-n1nnnc1SCc1nc2ccccc2s1 the results were ELG1 genotoxic -4%, ELG1 DNA repair inconclusive, NPC1 promoter act 14%, Rab9 prom act 17%, SMN2 splice enh -28% and FLuc modulator 13µM*.
`CSc1c(-c2ccccn2)c(N)nn1C(=O)C1CCC1` gave ELG1 genotoxic -3%, ELG1 DNA repair -10%, NPC1 promoter act 7%, Rab9 prom act -8% and FLuc modulator inconclusive.
For O=C(COc1ccc(F)cc1)c1c(O)cc(O)cc1O the results were ELG1 genotoxic inconclusive, ELG1 DNA repair inconclusive, NPC1 promoter act inconclusive, Rab9 prom act inconclusive and FLuc modulator 8.5µM*.
Screening Cc1c(Cl)cccc1NC(=S)Nc1ccccn1 returned ELG1 genotoxic -7%, ELG1 DNA repair 4%, NPC1 promoter act -25%, Rab9 prom act -25%, SMN2 splice enh 12% and FLuc modulator 4%.
Screening CCOC(=O)c1c(NC(=O)CSc2cn(CCNC(=O)c3ccc(OC)c(OC)c3)c3ccccc23)sc2c1CCCC2 returned SMN2 splice enh 1% and FLuc modulator -5%.
`COc1ccc(/C=N/NC(=O)c2cccc([N+](=O)[O-])c2)cc1O` gave ELG1 genotoxic 5%, ELG1 DNA repair -5%, NPC1 promoter act -3%, Rab9 prom act -4%, SMN2 splice enh 0% and FLuc modulator 21µM*.

Bioassay records deposited in PubChem by National Center for Advancing Translational Sciences (NCATS).
